# B2AR arrestin = agonists driving beta-arrestin recruitment to human beta2-adrenergic receptor; hit rate 0.02% among 330,000; beta-arrestin recruitment to beta2AR, cell-based reporter; Potency, µM (highest dose often 46.1 µM), without a hit: at the top dose activation, hits mostly activators;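 also: potency is read from the fitted curve at half-maximal effect; 0% = DMSO controls and full agonism = EC100 isoproterenol or metaproterenol; nearly all actives have a fitted effect of over 65% in size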
# Target sequence (P07550 whole entry, looked up): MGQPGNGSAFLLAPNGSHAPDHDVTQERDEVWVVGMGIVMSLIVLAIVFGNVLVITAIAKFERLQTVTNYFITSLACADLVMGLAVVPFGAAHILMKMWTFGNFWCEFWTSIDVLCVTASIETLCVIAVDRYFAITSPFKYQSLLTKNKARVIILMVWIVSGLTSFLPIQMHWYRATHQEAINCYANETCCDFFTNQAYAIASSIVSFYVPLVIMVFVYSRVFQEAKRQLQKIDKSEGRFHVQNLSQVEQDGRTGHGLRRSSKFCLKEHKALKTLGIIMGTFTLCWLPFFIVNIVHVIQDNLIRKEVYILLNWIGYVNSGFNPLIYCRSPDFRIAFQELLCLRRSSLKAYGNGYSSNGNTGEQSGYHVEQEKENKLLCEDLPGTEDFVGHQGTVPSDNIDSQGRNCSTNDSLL
# DRD3 antagonist = blocks the human D3 dopamine receptor; P35462; D3R cells, DiscoveRx beta-arrestin luminescence, antagonist mode; stronger effect = lower value; max response, negative = inhibition, %; hit rate 2.5% among 360,000; in the data active = max response below about -50%; inconclusive = no clear call, values can overlap the other calls; also: % is scaled to controls: 0 for no effect and ±100 for the full control effect
#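 Cells expressing the human receptor were seeded at 1500 cells/well, incubated overnight at 37 degrees C in 5% CO2, then exposed to library compounds with dopamine controls for 90 minutes at 37 degrees C before luminescent detection.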
# mIDH1 inhibitor = blocks human mutant IDH1 R132H enzyme; IDH1-R132H enzyme, NADPH consumption, diaphorase/resazurin fluorescence; O75874; hit rate 0.093% among 390,000; Potency, µM (highest dose often 76.6 µM), inactives show top-dose activity change, negative = inhibition, hits mostly inhibitors; also: potency is read from the fitted curve at half-maximal effect; % is scaled to controls: 0 for no effect and ±100 for the full control effect; nearly all actives have a fitted effect of over 65% in size
#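 IDH1-R132H (0.5 ug/mL) preincubated 30 min with compound, then NADPH (0.016 mM) and alpha-KG (2 mM) added; 80 min at RT, pH 7.5. Remaining NADPH coupled via diaphorase/resazurin to fluorescence (540/590 nm); concentration-response curves normalized to no-enzyme control.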
# Integrin act MD = activators of alpha7 integrin expression for muscular dystrophy; alpha7betagal myoblasts, beta-gal FDG fluorescence, 48 h; AID 624291; Potency, µM (doses to about 38.3 µM), for inactives: at the top dose activation, usual class: activators; hit rate 0.064% among 350,000;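 also: potency is read from the fitted curve at half-maximal effect; 100% = response of the positive control SU9516; nearly all actives have a fitted effect of over 60% in size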
#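 Alpha7betagal+/- myoblasts (passage 13) were plated 16-24 hr, then exposed to compounds (1:260 dilution of DMSO stock) for 48 hours at 37C. After MPER lysis, β-galactosidase reporter activity was read as FDG fluorescence (ex 480/em 540) after 30 minutes.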
# DRD3 agonist = D3 dopamine receptor (human) agonism | hit rate 0.58% among 410,000 | max activation, % | AID 652048 | D3R DiscoveRx beta-arrestin cells, luminescence, 90 min | P35462; in the data active = max activation above about 30%; also: 0% is about no effect
#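 Agonist-mode cell screen: cells plated at 1500/well and incubated overnight at 37 °C, then exposed to library compounds for 90 min at 37 °C. Detection reagent was added for 30–60 min at room temperature, and luminescence was read.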
# * = called active by the depositor; ? = inconclusive; / = no result given; ! = a repeat was not active; [ ] = another dose, or the depositor's remark. An excerpt weighted towards active compounds, which were near 2.9% of everything screened. Unless noted, calls follow the shape of the dose curve; as a rule, active = well fitted curve in the direction sought with a large enough effect; inconclusive = small, poorly fitted or top-dose-only effect, or another doubt; inactive = no such curve, though single readings can be large; an effect the other way counts as inactive or inconclusive.
SMILES,B2AR arrestin,DRD3 antagonist,mIDH1 inhibitor,Integrin act MD,DRD3 agonist
C=CC[C@@H]1Cc2c(Br)ccc(Br)c2[C@@H](CC=C)N1,-0.2%,3.6,4.0%,-4.8%,32.1*
O=C(Nc1c(C(=O)N2CCN(c3ccccc3F)CC2)oc2ccccc12)c1ccc(Br)o1,/,/,-16.5%,/,-10.6
C/C=C/c1c(F)c(F)c(Oc2ccc(C(=O)O)cc2)c(F)c1F,0.0%,-12.3,1.9%,5.7%,31.0*
Nc1ccccc1C(=O)NCCCN1CCN(c2cccc(Cl)c2)CC1,/,-73.5*,-9.8%,-9.7%,-10.0
Cn1cc(C(=O)N/N=C/c2ccc3c(c2)OCO3)c2ccccc21,0.3%,23.1,1.4%,12.7%,-6.5
O=C(Nc1nnc(-c2ccc(Cl)cc2)o1)c1nc2ccccc2s1,-0.2%,-73.6*,1.5%,13.0%,-8.5
Nc1nonc1OCCN1CCN(c2ccc([N+](=O)[O-])c3cccnc23)CC1,-0.6%,-5.3,16.0%,14.4%,-8.1
Cc1cccc(OCC(=O)NCC2(N3CCN(C)CC3)CCCCC2)c1,/,/,-7.7%,/,-5.5
O=C(CN1C(=O)C(=O)N(CCC2=CCCCC2)C1=O)c1c[nH]c2ccccc12,-0.1%,-52.4*,3.8%,-14.7%,2.1
O=C(NCCN1CCCCC1)Nc1ccc(F)cc1,-0.4%,-22.8,6.8%,16.3%,-10.4
Cn1c(=O)[nH]c(=O)c2c1nc(N1CCNCC1)n2Cc1cccc2ccccc12,0.2%,-79.7*,1.4%,-39.7%,-5.7
CCCOc1ccc(C2C(C(=O)c3ccc(C)o3)=C(O)C(=O)N2Cc2ccco2)cc1 (configuration not stated),-0.4%,-6.6,?,-20.0%,1.5
O=C(Nc1ccccc1C(=O)OCC(=O)c1c[nH]c2ccccc12)c1ccco1,0.5%,18.6,1.0%,-3.6%,34.8*
CCOC(=O)c1c(C)c2c(=O)[nH]cnc2n1-c1ccccc1,0.4%,15.5,6.5%,5.8%,1.0
CCOC(=O)c1nnn(-c2nonc2N)c1-c1ccc(OC)cc1,0.0%,-54.5*,8.0%,13.1%,2.6
CC(=O)c1cc(C)ccc1OC(=O)CCN1C(=O)C2C3c4ccccc4C(c4ccccc43)C2C1=O (configuration not stated),0.3%,8.4,-0.8%,-6.2%,37.8*
COc1ccccc1N1CCN(CC(O)COc2ccc(C)c(C)c2)CC1 (configuration not stated),0.1%,-101.0*,9.4%,-20.1%,-21.2
CC(C)(C)C(=O)Oc1ccc(S(=O)(=O)Nc2ccccc2C(=O)NCC(=O)O)cc1,/,/,/,/,0.5
NCCCC[C@H](NC(=O)[C@@H]1CCCN1C(=O)[C@@H]1CSSC[C@H](NC(=O)CNC(=O)CNC(=O)CN)C(=O)N[C@@H](Cc2ccc(O)cc2)C(=O)N[C@@H](Cc2ccccc2)C(=O)N[C@@H](CCC(N)=O)C(=O)N[C@@H](CC(N)=O)C(=O)N1)C(=O)NCC(N)=O,/,/,/,/,-15.6
COc1cc(C2CC(=O)Oc3c(C(CCN4CCN(c5ccccc5)CC4)c4ccc(N(C)C)cc4)c(OC)cc(OC)c32)cc(OC)c1OC (configuration not stated),0.2%,-102.8*,-21.6%,4.2%,-14.0
CCCS(=O)(=O)N1CCCC(C(=O)c2cccc(Cl)c2)C1 (configuration not stated),0.0%,-67.8*,6.2%,6.31µM*,-10.0
O=C(CSc1nc2ccccc2[nH]1)N1CCCCC1,0.1%,-96.2*,11.0%,-1.0%,-15.8
COc1ccc(CC(N)c2csc(NC(=O)Nc3ccccc3C(C)C)n2)cc1 (configuration not stated),/,-54.5*,/,/,-12.5
O=C(Cn1cnc2c(NCc3ccccc3)ncnc21)NCCCN1CCCC1=O,0.1%,23.7,-2.8%,-10.7%,34.3*
COc1ccc(OCCN2CCC(C(=O)NC(c3ccc(Cl)cc3)c3cccnc3)CC2)cc1 (configuration not stated),/,20.4,/,/,-14.9
SMILES,B2AR arrestin,DRD3 antagonist,mIDH1 inhibitor,Integrin act MD,DRD3 agonist
O=C(CSc1ccc2ccccc2c1)NCCc1ccc(O)c(O)c1,-0.7%,11.5,-0.6%,-4.3%,68.6*
CCOC(=O)C1CCCN(CCC(C)c2ccccc2)C1 (configuration not stated),0.0%,-60.9*,-4.8%,-5.0%,-28.0
Cc1ccc(NC(=O)CCN2CCCCC2)cc1,-1.3%,-15.8,-4.5%,18.2%,-21.0
CC1CCC(NC(=O)c2ccc(CS(=O)(=O)c3ccc(Cl)cc3)o2)CC1 (configuration not stated),/,/,10.8%,/,-24.4
CCOC(=O)c1c(CN2CCN(C)CC2)n(-c2ccccc2)c2cc(Br)c(O)cc12,0.0%,-64.0*,-10.0%,-13.6%,-18.3
Fc1ccc(Oc2nc(-c3ccccc3)nnc2C(F)(F)F)cc1,0.5%,-24.3,5.5%,15.0%,-1.1
Cc1cc(=O)oc2cc(NC(=O)c3ccccc3Cl)ccc12,-0.5%,-16.6,2.2%,9.3%,-6.9
O=C(CCN1CCc2ccccc2C1)Nc1cccc(F)c1,-0.6%,-65.7*,7.2%,-13.6%,-10.1
O=C(Nc1ccc(Cl)c([N+](=O)[O-])c1)c1ccc(NCCCN2CCOCC2)c([N+](=O)[O-])c1,0.1%,10.1,-6.4%,14.8%,-7.9
COc1ccc(C)cc1NC(=O)C1CC(=O)N(CCc2ccccc2)C1 (configuration not stated),-0.1%,-5.6,-7.8%,16.1%,40.2*
O=C(CCN1CCc2ccccc2C1)Nc1ccccc1,-0.2%,-73.2*,0.0%,-13.9%,-10.8
COC(=O)c1cc(-c2cc(OC)ccc2OC)nc2c1c(=O)n(C)c(=O)n2Cc1ccccc1,-0.3%,-78.9*,-2.8%,-0.9%,-28.7
CCC(CO)Oc1cc(NCc2ccccc2)c2ncn(C(C)C)c2c1 (configuration not stated),-0.1%,4.6,-5.5%,-22.8%,37.0*
C/C(=C(\CCOC(=O)c1ccccc1)SS/C(CCOC(=O)c1ccccc1)=C(/C)N(C=O)Cc1cnc(C)nc1N)N(C=O)Cc1cnc(C)nc1N,/,/,/,/,-1.8
CC(C)CCN1CCN(CCCc2ccccc2)CC1CCO (configuration not stated),0.2%,-15.0,6.4%,-38.5%,-14.9
COc1ccc(NC(=O)CCN2CCOCC2)c(OC)c1,-0.5%,3.3,2.4%,6.4%,-0.2
CC1CCCN(CCC(=O)Nc2ccccc2)C1 (configuration not stated),0.1%,9.0,0.4%,?,-25.0
O=C(NCCc1ccc(Cl)cc1)C1CCC(CNc2nc(=S)[nH]c3ccccc23)CC1 (configuration not stated),0.1%,-13.3,-0.7%,26.2%,-5.1
COc1ccc(C)cc1NC(=O)CN1CCN(C/C=C/c2ccccc2)CC1,-0.1%,-70.0*,6.3%,-33.4%,-1.0
O=c1cc(-c2ccc(O)c(O)c2)oc2cc(O)cc(O)c12,-0.9%,55.1,-9.0%[38.3 µM],-23.4%,42.5*
CCCc1nc2ccccc2c(C(=O)OCC(=O)Nc2ccc(S(=O)(=O)N3CCOCC3)cc2)c1CC,3.0%,35.5,7.7%,-66.0%,31.6*
COc1ccc(C(=O)N2CCC(c3nc(-c4ccc(S(=O)(=O)N5CCCC5)cc4)no3)CC2)cc1,/,/,6.5%,/,3.5
Cn1cnc2c1c(=O)n(Cc1cccc(Br)c1)c(=O)n2C,-0.1%,-28.7,0.3%,-31.9%,0.0
COc1cc(OC)c(C(=O)OC(C)C(=O)NCc2ccc3c(c2)OCO3)cc1OC (configuration not stated),-0.2%,13.9,-9.7%,0.0%,2.1
O=C(Nc1ccc(O)c2c(=O)cc(-c3ccccc3Cl)oc12)c1ccc(Cl)c(Cl)c1,-0.3%,-83.4*,-3.7%,-21.9%,-27.9
OC(CN1CCN(c2ccccc2F)CC1)c1ccc(F)cc1 (configuration not stated),0.3%,-8.4,5.9%,-11.6%,36.4*
CCC(=O)N1CCc2cc(Br)cc(S(=O)(=O)N3CCC(C(=O)Nc4ccc(OC)cc4)CC3)c21,/,/,14.8%,/,-9.8

# Bioassay records: PubChem BioAssay, National Center for Advancing Translational Sciences (NCATS)
